The values that follow come from the supplement of paper PMC9801561.

Assay [1] concerns Escherichia coli Nissle 1917. The assay is described as follows: area under OmniLog respiration curve over 48 h (OmniLog units x h); higher = more growth / nutrient utilisation; extreme values may be limits of the assay. The note with it: incubation: 48 h, 37 °C.
For assay [2], the system named is Escherichia coli Nissle 1917. The assay is described as follows: DuctApe activity index of respiration/growth curve (0 no growth to 9 maximum) (index 0-9); higher = more growth / nutrient utilisation, active = 3 or more; extreme values may be limits of the assay. As to conditions: incubation: 48 h, 37 °C.
[3] abbreviates: nutrient role: C-Source, carbohydrate.
[4] abbreviates: nutrient role: sole nitrogen source (pyruvate carbon).
[5] abbreviates: nutrient role: C-Source, carboxylic acid.
[6] abbreviates: nutrient role: sole sulfur source (pyruvate carbon).
Where [7] appears, read: nutrient role: sole phosphorus source (pyruvate carbon).
[8] abbreviates: nutrient role: N-Source, inorganic.

± gives the standard deviation of the averaged measurements.
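Wherever DuctApe activity index of respiration/growth curve (0 no growth to 9 maximum) is given: biolog PM4 phosphorus and sulfur plates, tetrazolium violet dye reduction read in the OmniLog every 15 min, kinetic curves scored by DuctApe, each plate run in triplicate.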

As for `OCC(O)C(O)C(O)CO` (configuration not stated) [Adonitol], in assay [1] (setting [3]), the “area under OmniLog respiration curve” value was 2610 ± 350. Besides, the DuctApe activity index in assay [2] (setting [3]) was 5 (active).

Turning to `NCCCCCC(=O)O` [e-Amino-N-Caproic acid], the “area under OmniLog respiration curve” value in assay [1] (setting [4]) was found to be 1240 ± 1000. Moreover, the DuctApe activity index in assay [2] (setting [4]) was 2.33 (inactive).

As to `NCC(=O)N[C@@H](CC(N)=O)C(=O)O`, the “area under OmniLog respiration curve” value in assay [1] (setting [4]) came to 8340 ± 1500. In assay [2] (setting [4]), the DuctApe activity index was 8 (active).

`OC[C@H]1O[C@H](OC[C@H]2OC(O)[C@H](O)[C@@H](O)[C@@H]2O)[C@H](O)[C@@H](O)[C@H]1O` (stereo partly drawn) [D-Melibiose]: the “area under OmniLog respiration curve” value in assay [1] (setting [3]) is 7880 ± 1000. Moreover, the DuctApe activity index in assay [2] (setting [3]) is 7.67 (active).

On to `O=C(O)CCCCCCCCC(=O)O` [Sebacic acid], for which the “area under OmniLog respiration curve” value in assay [1] (setting [5]) is 4.72. For the same molecule, in assay [2] (setting [5]), the DuctApe activity index is 0 (inactive).

As to `NC(=O)C[C@@H](N)C(=O)O` [D-Asparagine], the “area under OmniLog respiration curve” value in assay [1] (setting [4]) worked out at 1420 ± 780. Further, the DuctApe activity index in assay [2] (setting [4]) is 2.33 (inactive).

As to `O=C(O)C[C@@H](O)C(=O)O` [D-Malic acid], the “area under OmniLog respiration curve” value in assay [1] (setting [5]) is 3920 ± 860. In assay [2] (setting [5]), the DuctApe activity index was 5.33 (active).

For `O=C(O)CC(CC(=O)O)C(=O)O` [Tricarballylic acid], the “area under OmniLog respiration curve” value in assay [1] (setting [5]) stood at 5.51 ± 1.4. In assay [2] (setting [5]), the DuctApe activity index was 0 (inactive).

With `O=S(=O)(O)SSS(=O)(=O)O` [Tetrathionate], the “area under OmniLog respiration curve” value in assay [1] (setting [6]) was determined as 7150 ± 120. In addition, the DuctApe activity index in assay [2] (setting [6]) is 7.67 (active).

Regarding `CCCCCC(=O)O` [Caproic acid], in assay [1] (setting [5]), the “area under OmniLog respiration curve” value was 4.72. In addition, the DuctApe activity index in assay [2] (setting [5]) was 0 (inactive).

On to `CO[C@H]1O[C@H](CO)[C@H](O)[C@H](O)[C@H]1O` [a-Methyl-D-Galactoside], for which the “area under OmniLog respiration curve” value in assay [1] (setting [3]) was 8070 ± 460. For the same molecule, the DuctApe activity index in assay [2] (setting [3]) was 8 (active).

Take `OC[C@H]1O[C@H](O[C@H]2[C@H](O)[C@@H](O)[C@@H](O[C@H]3[C@H](O)[C@@H](O)C(O)O[C@@H]3CO)O[C@@H]2CO)[C@H](O)[C@@H](O)[C@@H]1O` (mixture of isomers) [Maltotriose]: in assay [1] (setting [3]), the “area under OmniLog respiration curve” value was found to be 8540 ± 380. Further, the DuctApe activity index in assay [2] (setting [3]) is 8 (active).

`Nc1ccn([C@@H]2O[C@H](COP(=O)(O)O)[C@@H](O)[C@H]2O)c(=O)n1` [Cytidine 5`-Monophosphate]: in assay [1] (setting [7]), the “area under OmniLog respiration curve” value was found to be 8880 ± 960. The DuctApe activity index in assay [2] (setting [7]) is 8.67 (active).

Take `N[C@@H](CCC(=O)N[C@@H](CS)C(=O)NCC(=O)O)C(=O)O` [Glutathione]: the “area under OmniLog respiration curve” value in assay [1] (setting [6]) was 1690 ± 30. Moreover, the DuctApe activity index in assay [2] (setting [6]) was 5 (active).

Take `N[C@@H](C(=O)O)[C@@H](O)[C@H](O)[C@H](O)CO` [D-Glucosaminic acid]: the “area under OmniLog respiration curve” value in assay [1] (setting [5]) was 1010 ± 670. In addition, in assay [2] (setting [5]), the DuctApe activity index is 2 (inactive).

On to `Nc1[nH]cnc2ncnc1-2` [Adenine], for which, in assay [1] (setting [4]), the “area under OmniLog respiration curve” value was determined as 5810 ± 860. In addition, the DuctApe activity index in assay [2] (setting [4]) was 6.67 (active).

Regarding `O=C[C@H](O)[C@@H](O)[C@H](O)[C@H](O)CO[C@@H]1O[C@H](CO)[C@@H](O)[C@H](O)[C@H]1O` [Gentiobiose], the “area under OmniLog respiration curve” value in assay [1] (setting [3]) came to 475 ± 820. Further, the DuctApe activity index in assay [2] (setting [3]) was 1 (inactive).

As for `OCC1OC(O)(CO)C(O)C1O` [D-Fructose], the “area under OmniLog respiration curve” value in assay [1] (setting [3]) amounted to 8740 ± 720. In addition, the DuctApe activity index in assay [2] (setting [3]) was 8.67 (active).

With `N` [Ammonia], the “area under OmniLog respiration curve” value in assay [1] (setting [8]) stood at 8190 ± 1000. Also, the DuctApe activity index in assay [2] (setting [8]) is 8.33 (active).

Take `O=P(O)(O)OC[C@H]1OC(O)[C@@H](O)[C@@H](O)[C@@H]1O` (stereo partly drawn) [D-Mannose-6-Phosphate]: in assay [1] (setting [7]), the “area under OmniLog respiration curve” value came out at 8540 ± 570. Besides, in assay [2] (setting [7]), the DuctApe activity index was 8.33 (active).

Turning to `O=C[C@@H](O)[C@H](O[C@@H]1O[C@H](CO)[C@H](O)[C@H](O)[C@H]1O)[C@H](O)CO` [3-O-b-D-Galactopyranosyl-D-Arabinose], the “area under OmniLog respiration curve” value in assay [1] (setting [3]) stood at 8530 ± 550. Besides, in assay [2] (setting [3]), the DuctApe activity index is 8.33 (active).
